Screens: PubChem, Paczesny and Yang Labs, IUPUI and University of Michigan
ST2 IL33 inh = inhibitors of human ST2 (IL1RL1) binding to IL-33. inhibition, % for hits at 17 µM. hit rate 2.3% among 78,000. Q01638. AlphaLISA ST2-Fc/biotin-IL-33 interaction, 1 h; in the data active = inhibition above about 30%
Target sequence (Q01638 whole entry, looked up): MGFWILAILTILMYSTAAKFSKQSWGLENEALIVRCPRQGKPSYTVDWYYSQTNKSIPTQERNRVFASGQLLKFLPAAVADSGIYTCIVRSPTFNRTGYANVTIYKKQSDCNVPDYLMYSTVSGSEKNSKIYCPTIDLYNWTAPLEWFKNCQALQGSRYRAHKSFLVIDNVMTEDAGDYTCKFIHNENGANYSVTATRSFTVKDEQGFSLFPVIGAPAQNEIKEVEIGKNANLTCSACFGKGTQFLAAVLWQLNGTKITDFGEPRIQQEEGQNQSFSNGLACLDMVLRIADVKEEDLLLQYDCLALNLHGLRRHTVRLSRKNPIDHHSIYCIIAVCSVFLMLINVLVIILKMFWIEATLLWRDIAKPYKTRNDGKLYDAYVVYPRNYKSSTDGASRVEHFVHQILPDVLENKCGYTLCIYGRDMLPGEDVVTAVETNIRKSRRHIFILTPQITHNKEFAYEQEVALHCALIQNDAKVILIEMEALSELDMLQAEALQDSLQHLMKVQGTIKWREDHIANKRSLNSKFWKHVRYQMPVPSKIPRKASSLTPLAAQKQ
Starred values were filed as active, the others as inactive; i = inactive. This is one part of a sample in which hits are shown more often than they occur.

SMILES	ST2 IL33 inh
O=c1c2ccccc2nc(/C=C/c2ccc(F)cc2)n1-c1ccccc1	i
CSc1ccc(-c2ccc(=O)n3c2[C@@H]2C[C@@H](CN(C(=O)C4CCCCC4)C2)C3)cc1	i
CCSc1nnc(NC(=O)c2cccn(Cc3ccc(Br)cc3)c2=O)s1	i
COc1ccc(CN2CCN(c3ccccc3Cl)CC2)c(OC)c1	i
C=CCN(C)C[C@H]1CN2CC[C@H]1C[C@@H]2CNC(=S)NCCN1CCOCC1	i
Cc1ccc(S(=O)(=O)NC[C@H]2C[C@@H]3CCN2C[C@@H]3CN2CCN(c3ccccc3)CC2)cc1	33%*
O=[N+]([O-])c1ccc(N2CCN(Cc3ccc(O)cc3)CC2)cc1	i
CCOC(=O)c1nc2ccccc2c(=O)n1-c1cc(Cl)c(OC)cc1OC	i
O=C(NCCC1=CCCCC1)c1cn(CC2CCCO2)nn1 (stereo not given)	i
NC(=O)c1ccccc1NC(=O)c1cccn(Cc2ccccc2Cl)c1=O	i
COc1ccccc1N1CCN(C[C@H]2CN3CC[C@H]2C[C@@H]3CNC(=S)NCc2ccco2)CC1	i
C#C[C@H]1CN2CC[C@H]1C[C@@H]2CNC(=S)NC1CC1	i
C=CCN(C)C[C@H]1CN2CC[C@H]1C[C@@H]2CNC(=O)c1ccc(C(F)(F)F)cc1	i
CC(=O)Nc1ccc(-c2ccc3n(c2=O)C[C@H]2C[C@@H]3CN(C(=O)c3ccncc3)C2)cc1	i
COc1ccc(C(=O)N2C[C@@H]3C[C@H](C2)c2ccc(-c4cncnc4)c(=O)n2C3)cc1	i
COc1ccc(CN2CCN(c3ccc(OC)cc3)CC2)cc1	32%*
Cc1ccc(-n2c(C)nc3ccc(I)cc3c2=O)c([N+](=O)[O-])c1	i
O=S(=O)(NC[C@H]1C[C@@H]2CCN1C[C@@H]2CN1CCN(c2ccccc2)CC1)c1ccccc1	i
COc1ccc(OC)c(CN2CCN(c3ccc(Cl)cc3)CC2)c1	34%*
Cc1nc(-c2cccs2)cc([C@H]2CN3CC[C@H]2C[C@@H]3CNC(=O)NC(C)C)n1	i
CCC1(C)CC(CCNCc2ccccc2)(c2ccc(OC)cc2)CCO1 (stereo not given)	i
O=C(Nc1ccc2c(c1)OCO2)c1cccn(Cc2cccc(C(F)(F)F)c2)c1=O	i
CCN(CC)C[C@H]1CN2CC[C@H]1C[C@@H]2CNC(=S)NCCOC	i
CC(C)NC(=O)NC[C@H]1C[C@@H]2CCN1C[C@@H]2CN1C[C@@H]2C[C@H](C1)c1cccc(=O)n1C2	i
O=c1c2ccccc2nc(/C=C/c2ccccc2)n1-c1ccccc1F	i
SMILES	ST2 IL33 inh
COc1ccccc1-c1ccc(N2C[C@@H]3C[C@H](C2)c2cccc(=O)n2C3)nn1	i
N#Cc1c(Cl)c(Cl)nc(N2CCCNCC2)c1Cl	43%*
COCCC(=O)N1C[C@@H]2C[C@H](C1)c1ccc(NC(=O)c3ccc(C#N)cc3)c(=O)n1C2	35%*
COCCC(=O)N1C[C@@H]2C[C@H](C1)c1ccc(-c3cccc(C(F)(F)F)c3)c(=O)n1C2	i
CN1C(=O)C2(CCN(Cc3ccc(-c4ccn[nH]4)o3)CC2)c2ccccc21	i
CC[C@H]1CN2CC[C@H]1C[C@@H]2CNC(=S)Nc1cc(C)cc(C)c1	i
CN1C(=O)C(=Cc2cn(C)c3ccccc23)C(=O)N(C)C1=O	i
S=C(NC[C@H]1C[C@@H]2CCN1C[C@@H]2CN1CCOCC1)Nc1ccc(-n2cccn2)cc1	i
CN(CCc1ccccn1)C[C@H]1CN2CC[C@H]1C[C@@H]2CNC(=S)NCc1ccco1	i
COc1ccc(OC)c(CN2CCN(C)CC2)c1	i
O=C1NC(=O)C(=Cc2cn(CCOc3ccc4c(c3)OCO4)c3ccccc23)C(=O)N1	35%*
COc1cc(/C=C/c2nc3ccccc3c(=O)n2-c2ccccc2OC)ccc1O	i
CCOc1ccccc1N1CCN(Cc2cccnc2)CC1	i
O=S(=O)(NC[C@H]1C[C@@H]2CCN1C[C@@H]2CN1CCN(c2ccc(F)cc2)CC1)c1ccccc1	i
Cc1cccc(=O)n1CCC(=O)N1CCCN2CCC[C@H]2C1	i
Cc1nc2sccn2c1C(=O)N1C[C@@H]2C[C@H](C1)c1cccc(=O)n1C2	i
O=c1c2ccccc2nc(/C=C/c2ccc(O)cc2)n1-c1cccc([N+](=O)[O-])c1	34%*
O=C(NC[C@H]1C[C@@H]2CCN1C[C@@H]2CN1CCc2ccccc2C1)c1ccc(C(F)(F)F)cc1	i
CCN(CC)C(=O)Cn1cc(/C=C2\C(=O)NC(=O)N(c3ccccc3F)C2=O)c2ccccc21	i
O=c1cccc2n1C[C@H]1C[C@@H]2CN(Cc2ccc([N+](=O)[O-])cc2)C1	i
COc1ccc(/C=C/c2nc3ccccc3c(=O)n2-c2ccccc2[N+](=O)[O-])cc1	44%*
S=C(NCc1ccco1)NC[C@H]1C[C@@H]2CCN1C[C@@H]2CN1CCN(c2ccccn2)CC1	i
CCOc1ccccc1N1CCN(Cc2ccc(OC)cc2)CC1	i
O=C(c1cccs1)N1C[C@@H]2C[C@H](C1)c1ccc(-c3cccc(C(F)(F)F)c3)c(=O)n1C2	i
CN(Cc1ccccc1)Cc1cn(C[C@H]2CC3CCN2C[C@@H]3C(=O)NCc2ccc3c(c2)OCO3)nn1 (stereo not given in full)	i
SMILES	ST2 IL33 inh
COc1ccc(/C=C/c2nc3ccccc3c(=O)n2-c2ccccc2OC)cc1	32%*
O=[N+]([O-])c1ccc(N2CCN(Cc3ccc(Cl)cc3)CC2)cc1	i
Fc1ccc(N2CCN(Cc3ccc(F)c(Br)c3)CC2)cc1	i
COc1ccc(-n2c(/C=C/c3ccccc3)nc3ccccc3c2=O)cc1OC	i
COc1ccc(-n2c(/C=C\c3ccccc3F)nc3ccccc3c2=O)c(OC)c1	30%*
O=[N+]([O-])c1cccc(CN2CCN(c3ccc(Cl)cc3)CC2)c1	47%*
O=C(CN1CC=C(c2cnn(-c3ccccn3)c2)CC1)NCC1CCCO1 (stereo not given)	i
COc1ccc2n[nH]c(CN3CC[C@H](CO)[C@H](O)C3)c2c1	i
CCN1C(=O)NC(=O)/C(=C\c2cn(CC(=O)N3CCCC3)c3ccccc23)C1=O	i
CN(Cc1ccccc1)C[C@H]1CN2CC[C@H]1C[C@@H]2CNC(=S)Nc1ccccc1	i
CN(C)c1ccc(C(=O)NC[C@H]2C[C@@H]3CCN2C[C@@H]3CN2CCC(Cc3ccccc3)CC2)cc1	i
COc1ccc(C2NCCc3[nH]cnc32)c(OC)c1 (stereo not given)	i
CCCN1CCN(C(=O)Cc2c(C(=O)O)[nH]c3ccccc23)CC1	i
C#C[C@H]1CN2CC[C@H]1C[C@@H]2CNC(=S)Nc1ccc(C)cc1Br	i
